# Assay results published in PubChem BioAssay (NCI).
# “And” between values parts separate entries of the source, which are not always exact repeats. Equal values may be shown once. About 83,000 compounds went through this panel and 20% of them were active in at least one assay; those are over-represented in the sample as a whole.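 Interpretation: 100, growth as untreated; towards 0, rising growth inhibition; 0, no net growth; 0 to -100, cell death. Compounds scoring below 10 were considered active.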 The source made the active and inactive calls.
# What was measured:
# Assay in all cases: NCI-60 one-dose screen, 48 h (100 = growth as untreated, 0 = no growth, -100 = all killed)
# Details in all cases: 10 µM unless noted
# HCT-15 colon = system: HCT-15 colon
# HT29 colon = system: HT29 colon
# SNB-75 CNS = system: SNB-75 CNS
# SNB-19 CNS = system: SNB-19 CNS
# U251 CNS = system: U251 CNS
# PC-3 prostate = system: PC-3 prostate
# SK-MEL-5 melanoma = system: SK-MEL-5 melanoma
# UACC-62 melanoma = system: UACC-62 melanoma
# LOX IMVI melanoma = system: LOX IMVI melanoma
# SK-MEL-28 melanoma = system: SK-MEL-28 melanoma
SMILES,growth (HCT-15 colon),growth (HT29 colon),growth (SNB-75 CNS),growth (SNB-19 CNS),growth (U251 CNS),growth (PC-3 prostate),growth (SK-MEL-5 melanoma),growth (UACC-62 melanoma),growth (LOX IMVI melanoma),growth (SK-MEL-28 melanoma)
COc1ccc(C2CC(c3cccc(OCCCCOc4cccc(C5=NOC(c6ccc(OC)cc6)C5)c4)c3)=NO2)cc1 (stereo not given),77.3% (inactive),69.8% (inactive),101% (inactive),92% (inactive),77.3% (inactive),99.8% (inactive),97.5% (inactive),68.8% (inactive),17.9% (inactive),102% (inactive)
CN1CCN(Cc2ccc(/C=N/Nc3ccnc4cc(Cl)ccc34)cc2)CC1,38.2% (inactive),42.5% (inactive),99% (inactive),98.2% (inactive),84.6% (inactive),75.8% (inactive),94.3% (inactive),104% (inactive),15.3% (inactive),98% (inactive)
CC1=C(C)C(=O)C(Nc2cccc(C(=O)OC(C)(C)C)c2)=CC1=O,60.4% (inactive),104% (inactive),71% (inactive),78.2% (inactive),64.3% (inactive),76.7% (inactive),31.3% (inactive),65.6% (inactive),47.3% (inactive),96.5% (inactive)
CCCCCCOC(=O)c1cc(-c2ccc(F)cc2)nc2ccccc12,94.8% (inactive),96.3% (inactive),69.9% (inactive),92.6% (inactive),101% (inactive),94.2% (inactive),99.7% (inactive),79% (inactive),91.3% (inactive),107% (inactive)
CCc1nnc(NC(=O)c2cc(-c3ccc(Cl)cc3Cl)oc2C)s1,70.5% (inactive),89.7% (inactive),94% (inactive),79.7% (inactive),29.5% (inactive),82.7% (inactive),97.8% (inactive),73.2% (inactive),74.4% (inactive),102% (inactive)
CCc1cc(O)ccc1Nc1cc(-c2ccc(-n3cccn3)cc2)[nH]n1,33.6% (inactive),77.4% (inactive),117% (inactive),69% (inactive),82.5% (inactive),60.9% (inactive),49.2% (inactive),43.2% (inactive),26.1% (inactive),80.8% (inactive)
Clc1ccc2c(N/N=C/c3c[nH]c4ccccc34)ccnc2c1,-82.7% (active),-72.3% (active),-96.2% (active),-92.4% (active),-84.1% (active),-81% (active),-98.4% (active),-61.7% (active),-92.9% (active),-92.7% (active)
CCNC(=O)Oc1ccc(/C(=C(/C)c2ccc(OC)cc2)c2ccc(OCCN3CCCCCC3)cc2)cc1,-25.8% (active),10.5% (inactive),59.4% (inactive),61% (inactive),38.8% (inactive),31.3% (inactive),78.5% (inactive),41% (inactive),-6.62% (active),19.8% (inactive)
CCCCCCN1C=C/C(=C\C(=O)n2ccc3ccccc32)c2ccccc21,79.6% (inactive),65.1% (inactive),65.8% (inactive),56.7% (inactive),46.9% (inactive),58.6% (inactive),30.8% (inactive),57.9% (inactive),18.7% (inactive),101% (inactive)
O=C(CSc1nnc(-c2ccc(Cl)cc2)n1-c1ccccc1)Nc1ccccc1Cl,76.8% (inactive),67.5% (inactive),65.8% (inactive),82.4% (inactive),61.6% (inactive),77.8% (inactive),95.4% (inactive),95.7% (inactive),15% (inactive),99.2% (inactive)
COc1ccc2sc(NC(=O)CCCCCCNC(=O)C(O)(O)C(F)(F)F)nc2c1,5.37% (active),5.06% (active),41.4% (inactive),15.9% (inactive),-51.5% (active),34.1% (inactive),-82.2% (active),-64.6% (active),-81% (active),1.51% (active)
COC(=O)[C@@H](Cc1c[nH]c2ccccc12)NC(=O)CCCCOc1cc(O)c2c(=O)cc(-c3ccccc3)oc2c1,80.8% (inactive),107% (inactive),72.3% (inactive),89.4% (inactive),92.2% (inactive),73.6% (inactive),-97.8% (active),66.3% (inactive),54.7% (inactive),101% (inactive)
CC[C@]12CC(C(=O)OC)=C3Nc4ccccc4[C@@]34CCN(C14)[C@@H]1c3cc4c(cc3O[C@@H]1[C@H]2O)NC1=C(C(=O)OC)C[C@@]2(CC)C3N(CC[C@@]143)C[C@H]1O[C@H]12 (stereo not given in full),3.59% (active),12.2% (inactive),-4.96% (active),14.2% (inactive),19.2% (inactive),10.1% (inactive),-75.7% (active),8.9% (active),-64.6% (active),20.7% (inactive)
C=C(C)[C@@H]1CC[C@]2(C(=O)N3CCN(C)CC3)CC[C@]3(C)[C@H](CC[C@@H]4[C@@]5(C)CC[C@H](OP(=O)(OCC)OCC)C(C)(C)[C@@H]5CC[C@]43C)[C@@H]12,60.2% (inactive),76.1% (inactive),89.7% (inactive),90.9% (inactive),78.8% (inactive),44.3% (inactive),69.7% (inactive),81.6% (inactive),44.6% (inactive),104% (inactive)
CCOC(=O)c1c(NC(=O)c2cccc(C(F)(F)F)c2)sc2c3c(ccc12)OCN(C)C3,-70.9% (active),-11.8% (active),83.6% (inactive),49.6% (inactive),-79.4% (active),-42.5% (active),68.6% (inactive),25.6% (inactive),-94.7% (active),9.77% (active)
Clc1ccc2[nH]cc(-c3cncn3CCc3ccc4c(c3)OCO4)c2c1,72% (inactive),70.5% (inactive),73.8% (inactive),82.1% (inactive),69.9% (inactive),51% (inactive),33.8% (inactive),62.3% (inactive),91.5% (inactive),93.5% (inactive)
O=S(=O)(NCCCNc1nccc(-c2[nH]c(-c3ccccc3)nc2-c2ccc(F)c(O)c2)n1)c1ccc(C(F)(F)F)cc1,38.1% (inactive),94.9% (inactive),-0.845% (active),43.2% (inactive),33.5% (inactive),40.8% (inactive),-0.786% (active),2.32% (active),46.3% (inactive),30.1% (inactive)
O=C(Nc1ccc(Cl)c(C(F)(F)F)c1)Nc1ccc2c(ccn2C(=O)c2cccc(F)c2)c1,17% (inactive),39.8% (inactive),55% (inactive),39.7% (inactive),23.3% (inactive),9.11% (active),62.9% (inactive),39.7% (inactive),38.4% (inactive),46.6% (inactive)
Cc1ccc(C)c(NC2=C(Cl)C(=O)c3nc(C)ccc3C2=O)c1,-60.9% (active),86.4% (inactive),63.2% (inactive),17.1% (inactive),1.85% (active),9.58% (active),-96.8% (active),-35.2% (active),-69.5% (active),-11.6% (active)
COc1ccc(-c2cc(-c3ccc(N(C)C)cc3)n3c(n2)nc2ccccc23)cc1,50.7% (inactive),54.1% (inactive),95.2% (inactive),67.2% (inactive),40.5% (inactive),28.1% (inactive),3.05% (active),48.2% (inactive),66.3% (inactive),77% (inactive)
CC(=O)c1c([Si](C)(C)C)c2cc(C#N)ccn2c1C(=O)c1ccc(Br)cc1,85.1% (inactive),67.8% (inactive),95.1% (inactive),86.9% (inactive),93.2% (inactive),76% (inactive),91.2% (inactive),74.9% (inactive),99.6% (inactive),92.1% (inactive)
C/C=C/CC(C)C(O)[C@H](NC(=O)[C@@H]1CCCN1C(=O)[C@](C)(CC)NC(=O)CCCCCCCCC)C(=O)N[C@@](C)(CC)C(=O)N[C@@H](CCC(N)=O)C(=O)N[C@H](CCC(N)=O)C(=O)NC(C)(C)C(=O)NC(C)(C)C(=O)N[C@@H](CCC(N)=O)C(=O)N[C@H](CC(C)C)C(=O)N[C@H](CO)CC(C)C (stereo not given in full),76.9% (inactive) and -9.08% (active),89.8% (inactive) and -25% (active),13.1% (inactive) and -93.4% (active),65.8% (inactive) and -98.1% (active),61.2% (inactive) and -77.9% (active),69.8% (inactive) and -63.6% (active),7.02% (active) and -81.2% (active),73.8% (inactive) and -86.4% (active),40.1% (inactive) and -86.6% (active),-42.7% (active) and -100% (active)
O=C(CCCCCCN1CC(=O)N2[C@@H](c3ccc(Cl)s3)c3[nH]c4ccccc4c3C[C@H]2C1=O)NO,77.1% (inactive),38.9% (inactive),22.5% (inactive),52.2% (inactive),50.3% (inactive),47.4% (inactive),19.7% (inactive),21.9% (inactive),-62.7% (active),37.2% (inactive)
CN1CCC[C@]2(C)[C@H]3CC[C@@H]4[C@@H]5[C@H]6OC[C@@]5(CCC6(C)C)CC[C@@]4(C)[C@]3(C)CC[C@H]2C1(C)C,24.4% (inactive),21.6% (inactive),89.1% (inactive),84.8% (inactive),27.5% (inactive),74.2% (inactive),93.8% (inactive),98.4% (inactive),-74.5% (active),96.2% (inactive)
CN1CCN(CCCCCC(=O)Nc2nc(-c3cccc(NS(=O)(=O)c4cccc5c(N(C)C)cccc45)c3)cs2)CC1,23.1% (inactive),15.8% (inactive),76.7% (inactive),83.7% (inactive),65% (inactive),67.4% (inactive),71% (inactive),83.2% (inactive),-84.8% (active),-61.1% (active)
